Compounds with a hit are over-represented: about 4.8% of the library has one in this group of screens.
NALP1 yeast inh – NALP1 inflammasome inhibitors in reconstituted yeast, colorimetric, S. cerevisiae, triplicate retest; S. cerevisiae NALP1/ASC/caspase-1 growth, X-gal OD620, 72 h; AID 2071, 2009; inhibition, % at 10 µM; 0.61% of 280,000 active; in the data active = inhibition mostly above about 24%, no sharp cut-off; inactive = mostly below about 32%
PfHsp90 yeast 2 – growth inhibition of PfHsp90-expressing yeast, primary screen, antimalarial PfHsp90 inhibitor project, S. cerevisiae, BacTiter-Glo luminescence, single point, set 2. AID 504621, 2011. inhibition, % at 9.4 µM. 0.32% of 310,000 active. BacTiter-Glo ATP, 48 h; yeast lacking PDR1 and PDR3 efflux regulators;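 active = every replicate shows inhibition above about 80%, whatever the replicate mean, limit read from the data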
TIM10 inh – growth inhibitors of isogenic TIM10 control yeast, primary screen, counter-screen for tim10-1 yeast inhibitor project, luminescence, uHTS. S. cerevisiae TIM10 strain growth, BacTiter-Glo luminescence, 24 h. inhibition, % at 10 µM. 1.4% of 330,000 active. AID 463195, 2010;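 active = inhibition of 40% or more at the single tested concentration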;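 also: wild-type TIM10 isogenic control strain grown at permissive 25 °C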
SKKanGAS inh – S. pyogenes SKKanGAS growth inhibitors in kanamycin, primary screen, streptokinase expression inhibitor project, SKKanGAS strain, BacTiter-Glo luminescence; 6 h; inhibition, % at 7.5 µM; 1.3% of 300,000 active; AID 1662, 2009;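 active = mean replicate score, as percent of positive control median, at least 50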;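 also: strain carries kanamycin resistance gene driven by streptokinase promoter and grows in 40 µg/ml kanamycin; loss of luminescence reflects streptokinase promoter inhibition or plain growth inhibition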
tim23-1 inh – growth inhibitors of tim23-1 mutant yeast, primary screen, luminescence, uHTS; inhibition, % at 20 µM; S. cerevisiae tim23-1 growth, BacTiter-Glo luminescence, 24 h; 1.3% of 330,000 active;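 active = growth inhibition of the mutant yeast at or above 50%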;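 also: temperature-sensitive mutant grown at 25 °C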
tim10-1 inh – growth inhibitors of tim10-1 mutant yeast, primary screen, luminescence, uHTS; S. cerevisiae tim10-1 ts strain growth, BacTiter-Glo, 24 h; inhibition, % at 20 µM; 2.2% of 330,000 active;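 active = inhibition of at least 40%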;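 also: mutant grown at 25 °C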
tim10-1 conf – growth inhibitors of tim10-1 mutant yeast, confirmation, single concentration, luminescence, S. cerevisiae | shares compounds with tim10-1 inh | S. cerevisiae tim10-1 ts strain growth, BacTiter-Glo, 24 h | inhibition, % at 20 µM | 56% of 7,400 active | AID 463213, 2010;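 active = inhibition of yeast growth at or above a set limit in either of two repeat tests at 20 µM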;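 also: tim10-1 mutant grown at permissive 25 °C to find synthetic lethal compounds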
TIM10 conf – growth inhibitors of wild-type TIM10 yeast, confirmation, counter-screen for tim10-1 synthetic lethality project, single concentration, luminescence, S. cerevisiae. inhibition, % at 10 µM. 63% of 4,600 active. shares compounds with TIM10 inh. S. cerevisiae tim10 strain growth, BacTiter-Glo luminescence, 24 h;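 active = inhibition of yeast growth at or above a set limit in either of two replicates at 10 µM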; also: this counterscreen used the strain with wild-type TIM10
tim23-1 confirm – tim23-1 mutant yeast growth inhibitors, confirmation, luminescence, single concentration. 83% of 4,400 active. AID 463218, 2010. shares compounds with tim23-1 inh. inhibition, % at 20 µM. S. cerevisiae tim23-1 growth, BacTiter-Glo luminescence, 24 h;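 active = inhibition above about 39% in either of two replicate wells at 20 µM, limit read from the data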;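 also: temperature-sensitive tim23-1 mutant grown at 25 °C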
Numbers stand for hits; - = inactive; . = no result given.

SMILES	NALP1 yeast inh	PfHsp90 yeast 2	TIM10 inh	SKKanGAS inh	tim23-1 inh	tim10-1 inh	tim10-1 conf	TIM10 conf	tim23-1 confirm
CCOc1c(Br)cc(/C=C(\C#N)C(=O)NC2CC2)cc1OC	-	-	56	-	87	85	78	67	84
CC(/C=N/n1c(COc2ccccc2)n[nH]c1=S)=C\c1ccccc1	-	-	-	-	51	43	-	.	50
O=C(COC(=O)/C=C/c1ccc(F)cc1)NCc1cccs1	.	-	-	.	-	-	.	.	.
C(=N\Nc1nc2ccccc2[nH]1)/c1cccs1	-	-	-	-	-	-	.	.	.
O=C(N/N=C\c1ccc([N+](=O)[O-])s1)c1cncc(Br)c1	-	-	54.6	-	68.7	45.3	34.8	51.3	69.1
CCN(CC)c1nc(OCCNC(=O)Nc2ccccc2)nc(N(CC)CC)n1	-	-	-	-	62	42	35	.	50
CCN(CC)CCCNC(=O)CCc1c(C)n(CC)c2cc(-c3ccccc3OC)nn2c1=O	-	-	-	-	-	-	.	.	.
COc1ccc(C(=O)Oc2ccc[nH]c2=O)cc1	-	-	-	-	-	-	.	.	.
COc1ccc(-n2c(COc3ccc(Cl)cc3)nnc2SCc2ccc(C#N)cc2)cc1	-	-	-	-	-	-	.	.	.
O=C(Oc1ccccc1C(=S)N1CCOCC1)c1ccc([N+](=O)[O-])cc1[N+](=O)[O-]	-	-	45.1	-	53.8	56.4	48.5	48.7	52.0
CN1C(C(=O)NCC2CC2)CC2Cn3c(nc4cc5ccccc5cc43)C21 (stereo not given)	.	-	-	-	-	-	.	.	.
COc1cc(/C=C/C(=O)OCC(=O)N2CCC(C)CC2)ccc1O	.	-	-	-	-	-	.	.	.
CC(Nc1ccc(Cl)cc1)c1cc(Cl)ccc1O (stereo not given)	-	-	-	-	64	66	58	.	52
O=C(COc1ccc(Br)cc1CO)Nc1ccc(S(=O)(=O)N2CCCCC2)cc1	.	-	-	.	53.4	40.3	49.7	.	60.8
COc1ccc(Nc2ncc(C(=O)N3CCN(c4ccc(F)cc4)CC3)c3ccccc23)cc1	-	-	-	-	-	-	.	.	.
CC12CCC(C(=O)Nc3nccs3)(OC1=O)C2(C)C (stereo not given)	-	.	-	-	-	-	.	.	.
Nc1c(Cl)cc2c(c1Oc1ccccc1)C(=O)c1ccccc1C2=O	-	-	54	-	66	52	-	48	67
Cc1ccc(C2=NOC(c3nnc(-c4ccccc4)o3)C2)cc1 (stereo not given)	.	-	-	-	-	-	.	.	.
COC(=O)c1cc(C)[nH]c2c(C)cc3nc4ccccc4c3c12	-	-	-	-	59	50	42	.	-
O=C(Cc1ccccc1)N/N=C/c1cc(Br)cs1	-	-	-	-	-	-	.	.	.
CNC(=O)COC(=O)c1ccccc1Oc1ccccc1	-	-	-	-	-	-	.	.	.
Cc1cccc(C)c1NS(=O)(=O)c1ccc(-c2cnc(C3CC3)o2)cc1	-	-	-	-	71.5	53.5	31.9	.	62.7
N/C(=N\OC(=O)c1cccc(F)c1)c1ccccc1	-	.	61	-	68	55	56	62	66
O=C(Nc1ccccc1C(=O)N/N=C/c1ccncc1)c1ccccc1	-	-	62	-	77	68	68	36	70
c1ccc(-c2nc3nonc3nc2-c2ccccc2)cc1	-	-	64	-	61	80	72	57	84
SMILES	NALP1 yeast inh	PfHsp90 yeast 2	TIM10 inh	SKKanGAS inh	tim23-1 inh	tim10-1 inh	tim10-1 conf	TIM10 conf	tim23-1 confirm
CC1CCC/C=C/C(=O)c2c(O)cc(O)cc2CC(=O)O1 (stereo not given)	-	-	40.0	-	53.3	54.5	49.1	50.8	54.5
COc1ccccc1C(=O)Nc1ccc(Oc2nnc(-c3ccc(C)cc3)c3ccccc23)cc1	.	-	-	-	-	-	.	.	.
CCN(C(=O)COC(=O)CSc1cc(C)c2ccccc2n1)c1ccccc1	.	.	-	-	-	-	.	.	.
Cc1ccc(C)c2[nH]c(=O)c(CCNC(=O)c3ccc(S(=O)(=O)N4CCCC4)cc3)cc12	-	-	-	-	-	-	.	.	.
CC(=NNC(=S)N1CCN(c2ccccn2)CC1)c1ccccn1	.	-	.	.	.	.	.	.	.
O=C(CCN1Cc2ccccc2C1)c1ccc2c(c1)OCCO2	-	-	-	-	-	-	.	.	.
O=C(CCCN1C(=O)/C(=C\c2ccccc2)SC1=S)Nc1cccc(C(=O)O)c1	-	-	-	-	-	-	.	.	.
Cc1ccc(N=Nc2ccc3ccccc3c2O)cc1	-	-	-	-	-	-	.	.	.
Cc1ccc(C(=O)O)cc1N1C(=O)c2cccc3c([N+](=O)[O-])ccc(c23)C1=O	-	-	-	-	-	-	.	.	.
O=C(N/N=C/C(Cl)=C\c1ccccc1)c1ccco1	-	-	-	-	-	-	.	.	.
COC(=O)c1ccccc1-c1ccc(C(c2c(C)[nH][nH]c2=O)c2c(C)[nH][nH]c2=O)o1	-	-	46	-	54	56	36	36	48
COc1ccc(C(=O)NNC(=O)CCc2ccccc2OC)cc1	-	-	-	-	-	-	.	.	.
COc1ccc(C2=NN(CC(=O)Nc3ccccc3C)C(=O)CC2)cc1	.	-	-	-	-	-	.	.	.
CC1CCN(CCOCCOc2ccccc2Br)CC1	-	-	-	-	-	-	.	.	.
Cc1nc2c(-c3ccc(F)cc3)cnn2c(N)c1-c1ccccc1	-	-	45	-	74	46	35	52	42
CCCCCCCCNS(=O)(=O)CCNCCCC	.	-	.	.	.	.	.	.	.
COc1ccc(-c2cn3c(C)c(C(=O)N4CCN(c5ccccc5F)CC4)sc3n2)cc1	-	-	-	-	56	56	55	.	67
Cc1csc(NC(=O)c2ccc(Cn3nc(C)c(Br)c3C)o2)n1	-	-	-	-	-	-	.	.	.
Oc1c(Br)cc(Br)cc1C=NCc1ccccc1	-	96	59	-	85	55	39	33	90
Oc1c(Br)cc(Br)cc1C=NCc1ccc(F)cc1	-	99	-	-	79	51	-	.	85
